The values that follow come from PubChem BioAssay (NCATS).

Inconclusive results are not listed. Where a call stands in place of a potency, no number is given. Active and inactive are the calls of the source. The call rests on the fitted dose curve.

In the assay the target is Nucleoprotein (Lymphocytic choriomeningitis virus (strain Armstrong)) (UniProt P09992). Nature of the assay: qHTS for Inhibitors of the Functional Ribonucleoprotein Complex (vRNP) of Lymphocytic Choriomeningitis Arenaviruses (LCMV): LCMV Primary Screen - GLuc reporter signal (AID 1347086). Further: nearly all actives have a fitted effect of over 70% in size. Particulars: LCMV minigenome vRNP cell assay, Gaussia luciferase reporter; series mostly up to 57.5 µM. In general terms: In qHTS, concentration-response curves come from the screen itself.
Nucleoprotein (Lymphocytic choriomeningitis virus (strain Armstrong)), sequence (P09992 whole entry, looked up): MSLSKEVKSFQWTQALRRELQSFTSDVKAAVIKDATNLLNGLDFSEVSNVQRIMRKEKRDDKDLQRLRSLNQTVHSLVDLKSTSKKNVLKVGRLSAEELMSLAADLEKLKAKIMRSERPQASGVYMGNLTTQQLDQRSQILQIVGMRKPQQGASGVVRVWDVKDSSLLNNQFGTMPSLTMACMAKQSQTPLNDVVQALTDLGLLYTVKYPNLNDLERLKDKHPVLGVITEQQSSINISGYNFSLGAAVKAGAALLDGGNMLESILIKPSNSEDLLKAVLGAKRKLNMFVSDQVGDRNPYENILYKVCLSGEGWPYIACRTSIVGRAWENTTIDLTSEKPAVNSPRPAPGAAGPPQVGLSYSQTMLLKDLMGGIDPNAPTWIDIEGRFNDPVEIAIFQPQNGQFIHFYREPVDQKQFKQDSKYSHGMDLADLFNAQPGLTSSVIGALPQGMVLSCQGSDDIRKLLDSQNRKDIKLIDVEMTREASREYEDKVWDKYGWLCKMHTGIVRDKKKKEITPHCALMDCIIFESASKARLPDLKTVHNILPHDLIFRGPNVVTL
With `CC(c1c(O)c2ccccc2[nH]c1=O)C1(C)CCC(O)C(C)(C)O1` (centres undefined), the Potency entry was “inactive”.
For `C[C@]12CCC(=O)C=C1[C@@H]1CC1[C@H]1[C@H]3[C@@H]4C[C@H]4[C@@]4(CCC(=O)O4)[C@@]3(C)CC[C@H]12` (some centres undefined) the value was “inactive”.
For `COc1cccc(OC)c1C(=O)O` the value was “inactive”; for `COc1ccc(C(=O)/C=C/c2ccc(O)cc2)c(O)c1CC=C(C)C`, “inactive”; for `CCCCCCCCCCCC(=O)OCC`, “inactive”.
For `COc1cc(C/C=C\c2ccccc2)c(OC)cc1O` the value was “inactive”.
For the molecule `COc1c2c(cc3oc(C)cc(=O)c13)OC(C(C)(C)OC1OC(CO)C(O)C(O)C1O)C2` (centres undefined), the Potency entry was “inactive”.
For the molecule `O=C1NC(=S)NC1=Cc1ccc(O)cc1`, the Potency entry is “inactive”.
In the case of `COc1cc(O)c2c(=O)c3c(OC)c(O)ccc3oc2c1`, the Potency entry is “inactive”.
Regarding `CNc1nc(-c2ccc3c(N)n[nH]c3c2)cc(N2C[C@@H](C(=O)NC3CCCCC3)CC[C@@H]2C)n1`, the Potency entry is “inactive”.
For `CC(=O)O[C@H]1C2[C@@H](OC(=O)Cc3ccccc3)[C@@H](C)C[C@]2(OC(C)=O)C(=O)/C(C)=C/[C@@H]2[C@H](CC[C@@]13CO3)C2(C)C` (some centres undefined) the value was “inactive”; for `COc1cc2c(c(OC)c1OC)-c1c(cc3c(c1OC)OCO3)CC(C)C(C)(O)C2OC(=O)c1ccccc1` (centres undefined), “inactive”; for `C/C(=C\COc1ccc2ccc(=O)oc2c1)CC[C@@H](O)C(C)(C)O`, “inactive”.
Regarding `C=CCCCCCCCCCCCC(O)CC(O)COC(C)=O` (centres undefined), the Potency entry is “inactive”.
On to `C=C[C@H]1[C@H](O[C@@H]2O[C@H](CO)[C@@H](O)[C@H](O)[C@H]2O)OC=C2C(=O)OCC[C@]21O`, for which the Potency entry was “inactive”.
For `CC(C)CCOC(=O)c1ccccc1` the value was “inactive”; for `CC12CCC(=O)C=C1CCC1C2C(O)CC2(C)C(O)CCC12` (centres undefined), “inactive”; for `COC(=O)C1=CO[C@@H](O)[C@@H]2C(CO)=CC[C@@H]12`, “inactive”.
Take `CC(=O)Nc1ccccc1O`: the Potency result was “inactive”.
For `CCCCCCCCCCCC` the value was “inactive”; for `CC(C)C1Oc2cc3oc(=O)ccc3cc2C1=O` (centres undefined), “inactive”; for `COc1c2ccoc2nc2c(OC)c(O[C@@H]3O[C@H](C)[C@@H](O)[C@@H](O)[C@H]3O)ccc12`, “inactive”.
Then `COc1c(O)cc2c(=O)oc3c(OC)c(O)cc4c(=O)oc1c2c34`, with “inactive”; and `C/C(=C\COc1c2ccoc2cc2oc(=O)ccc12)CCC(O)C(C)(C)O` (centres undefined), with “inactive”; and `CC(C)=CCCC(C)CC(=O)O` (centres undefined), with “inactive”.
Then `C=CC(C)=CCC=C(C)C`, with “inactive”; and `O=c1cc(-c2ccccc2)c2c(O)cc(O)cc2o1`, with “inactive”; and `COc1cc(CCc2ccccc2)c(C(=O)O)c(O)c1CC=C(C)C`, with “inactive”.
Take `CC1=C(C(=O)O)N2C(=O)C(NC(=O)CCCC(=O)O)C2SC1` (centres undefined): the Potency entry was “inactive”.
Then `CCCCN`, with “inactive”; and `C=C(C)C(O)COc1c2occc2c(OC)c2ccc(=O)oc12` (centres undefined), with “inactive”.
Then `C=C1[C@H](n2cnc3c(=O)[nH]c(N)nc32)C[C@H](O)[C@H]1CO`, with “inactive”; and `CCC(C)(C)O`, with “inactive”.
For the molecule `CC1(C)CCC[C@@](C)([C@H]2CC[C@]3(C)[C@@H]2[C@H](O)C[C@@H]2[C@@]4(C)CC[C@H](O)C(C)(C)[C@@H]4CC[C@]23C)O1`, the Potency result is “inactive”.
Then `CCOC(=O)[C@H](CCc1ccccc1)N[C@@H](C)C(=O)N1CCCC1C(=O)O` (some centres undefined), with “inactive”; and `COc1cc(C)cc(O)c1`, with “inactive”.
For `O=C1C=CC[C@H](/C=C/C[C@@H](O)C[C@H](O)CCc2ccccc2)O1` the value was “inactive”; for `c1ccc(C(NCc2cccnc2)(c2ccccc2)c2ccccc2)cc1`, “inactive”.
Then `CCCC(=O)OC`, with “inactive”.
